Source: PubChem BioAssay (EPA / NIEHS)
Some compounds were tested as several samples or in several runs, with calls that do not always agree. Active and inactive are the calls of the source. Rule for the calls: active = hit-call score of the fitted dose curve at least 0.9, where 1 is the maximum; inactive = score below 0.9.

Target: Estrogen receptor (Homo sapiens) (UniProt P03372)
Test: OT_ERa_GFPERaERE_0480: Odyssey Thera (OT) 8-hour HeLa Transcription Induction Assay for Estrogen Receptor (AID 2283381)
Protocol: OT_ERa_GFPERaERE_0480 is a cell-based, single-readout assay that uses HeLa, a human cervix cell line, with measurements taken at 8 hours after chemical dosing in a 384-well plate.OT_ERa_GFPERaERE_0480 is one of one assay component(s) measured or calculated from the OT_ERa_GFPERaERE_0480 assay. It is designed to make measurements of fluorescent protein induction, a form of inducible reporter, as detected with optical microscopy: fluorescence microscopy signals by Microscopy technology.Data from the assay component OT_ERa_GFPERaERE_0480 was analyzed into 1 assay endpoint. This assay endpoint, OT_ERa_EREGFP_0480, was analyzed in the positive analysis fitting direction relative to DMSO as the negative control and baseline of activity. Using a type of inducible reporter, measures of receptor for gain-of-signal activity can be used to understand the reporter gene at the pathway-level as they relate to the gene ESR1. Furthermore, this assay endpoint can be referred to as a primary readout, because the performed assay has only produced 1 assay endpoint. To generalize the intended target to other relatable targets, this assay endpoint is annotated to the nuclear receptor intended target family, where the subfamily is steroidal.
All assay endpoints are quantified using high content image analysis algorithms.

Chain of Estrogen receptor (Homo sapiens) (P03372 whole entry, looked up): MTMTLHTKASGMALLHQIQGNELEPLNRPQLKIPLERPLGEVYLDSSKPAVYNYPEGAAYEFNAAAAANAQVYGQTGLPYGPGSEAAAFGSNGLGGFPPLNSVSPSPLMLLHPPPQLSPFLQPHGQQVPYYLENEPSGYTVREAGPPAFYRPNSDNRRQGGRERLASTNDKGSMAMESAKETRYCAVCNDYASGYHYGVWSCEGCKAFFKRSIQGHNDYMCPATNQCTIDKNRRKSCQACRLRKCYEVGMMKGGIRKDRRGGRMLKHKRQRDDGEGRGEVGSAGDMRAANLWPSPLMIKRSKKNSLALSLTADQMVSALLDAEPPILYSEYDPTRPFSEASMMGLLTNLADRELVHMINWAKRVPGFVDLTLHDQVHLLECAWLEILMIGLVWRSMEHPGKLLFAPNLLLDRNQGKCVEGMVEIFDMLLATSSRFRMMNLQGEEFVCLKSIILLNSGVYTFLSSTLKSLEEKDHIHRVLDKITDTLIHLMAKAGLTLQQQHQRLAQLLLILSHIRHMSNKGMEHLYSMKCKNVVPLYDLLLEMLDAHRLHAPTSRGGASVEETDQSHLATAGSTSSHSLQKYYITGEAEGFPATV

| Structure (SMILES) | outcome | AC50 |
| --- | --- | --- |
| O=C(NC(=O)c1cc(F)c(F)cc1Cl)Nc1cc(F)ccc1N1CCC(C(=O)O)CC1 | inactive |  |
| CCOC(=O)C(O)(c1ccc(Cl)cc1)c1ccc(Cl)cc1 | inactive |  |
| Cc1cccc([N+](=O)[O-])c1 | inactive |  |
| C=CC(=O)NCNC(=O)C=C | inactive |  |
| CCC(C)c1cc([N+](=O)[O-])cc([N+](=O)[O-])c1O (stereo not given) | inactive |  |
| CCC(=O)O[C@H]1CC[C@H]2[C@@H]3CCC4=CC(=O)CC[C@]4(C)[C@H]3CC[C@]12C | inactive | 12.3 µM (active) |
| CO/C=C(/C(=O)OC)c1ccccc1COc1cccc(C(F)(F)F)n1 | inactive |  |
| c1cc2ccc3cccc4ccc(c1)c2c34 | inactive |  |
| Sc1ccccc1 | inactive |  |
| CCCN(CCC)N=O | inactive |  |
| CC(C)C(=O)OCC(C)(C)C(OC(=O)C(C)C)C(C)C (stereo not given) | inactive |  |
| N#Cc1ccc(N(CC(N)=O)CC(F)(F)F)cc1C(F)(F)F | inactive |  |
| CC1=C2C[C@H]3[C@@H](CC=C4C[C@@H](O)CC[C@@]43C)[C@@H]2CC[C@]12O[C@@H]1C[C@H](C)CN[C@H]1[C@H]2C | inactive |  |
| Cc1ccccc1[N+](=O)[O-] | inactive |  |
| Cc1ccc(O)c(C)c1 | inactive |  |
| Oc1ccc(Cl)cc1Cl | inactive |  |
| C1CC2OC2CC1C1CO1 (stereo not given) | inactive |  |
| O=S(=O)(O)C(F)(F)C(F)(F)C(F)(F)C(F)(F)C(F)(F)C(F)(F)F | inactive |  |
| Clc1ccc(C(Cl)(Cl)Cl)cc1 | inactive |  |
| CCOCCOC(C)=O | inactive |  |

| Structure (SMILES) | outcome | AC50 |
| --- | --- | --- |
| Cc1ccccc1O | inactive |  |
| CCSC(=O)N(CC)C1CCCCC1 | inactive |  |
| Clc1ccc(Cl)cc1 | inactive |  |
| Cc1cc2c3c(c1)C(c1ccccc1)=N[C@@H](NC(=O)c1ccncc1)C(=O)N3CC2 | inactive |  |
| OCC(O)CO | inactive |  |
| CN(C)CCO | inactive |  |
| CC(c1ccc(O)cc1)(c1ccc(O)cc1)c1ccc(O)cc1 |  | 3.62 µM (active) |
| C=CC(N)=O | inactive |  |
| O=C(O)C(F)(F)C(F)(F)C(F)(F)C(F)(F)C(F)(F)F | inactive |  |
| Cc1cccc(C)c1N | inactive |  |
| CCCCCCCCOC(=O)c1ccccc1C(=O)OCCCCCCCC | inactive |  |
| CCCCCCCCCc1ccc(O)cc1 | inactive |  |
| O=C(O)C(F)(F)C(F)(F)C(F)(F)C(F)(F)C(F)(F)C(F)(F)C(F)(F)C(F)(F)F | inactive |  |
| c1ccc(-c2ccccc2)cc1 | inactive |  |
| ClC1=C(Cl)[C@]2(Cl)[C@@H]3[C@@H]4C[C@@H]([C@H]5O[C@@H]45)[C@@H]3[C@@]1(Cl)C2(Cl)Cl | inactive |  |
| O=C(O)C(F)(F)C(F)(F)C(F)(F)C(F)(F)C(F)(F)C(F)(F)C(F)(F)C(F)(F)C(F)(F)F | inactive |  |
| CCOP(=S)(OCC)SCSC(C)(C)C | inactive |  |
| CN(C)c1nc(=O)n(C2CCCCC2)c(=O)n1C | inactive |  |
| ClC(Cl)=C(c1ccc(Cl)cc1)c1ccc(Cl)cc1 | inactive |  |
